# Assay results: publication PMC5540273 (PLoS ONE, 2017)
# What was measured:
# Conditions in all cases: concentration: 1 μM, replicates: in singlicate; n = 1
# PIK4CB = test system: T1, PIK4CB
# T1 construct: gene PI4KB
# PIKFYVE = test system: PIKFYVE
# PIM1 = test system: PIM1
# PIM2 = test system: PIM2
# PIM3 = test system: PIM3
# PIP5K1A = test system: PIP5K1A
# PIP5K1C = test system: PIP5K1C
# PIP5K2B = test system: PIP5K2B
# PIP5K2C = test system: T2, PIP5K2C
# T2 construct: gene PIP4K2C
# PKAC-alpha = test system: T3, PKAC-alpha
# T3 construct: gene PRKACA
# 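Also: KINOMEscan kinase panel screen.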
SMILES,%Inh (PIK4CB) [%],%Inh (PIKFYVE) [%],%Inh (PIM1) [%],%Inh (PIM2) [%],%Inh (PIM3) [%],%Inh (PIP5K1A) [%],%Inh (PIP5K1C) [%],%Inh (PIP5K2B) [%],%Inh (PIP5K2C) [%],%Inh (PKAC-alpha) [%]
COc1ccc(Nc2nccc(-c3ccc(NC(=O)c4cc5cc(F)ccc5[nH]4)cc3)n2)cc1 [GSK1229496],0,0,0,0,0,37,54,17,41,0
COC(=O)c1cccc(NC(=O)NC2CCN(c3ccnc(Nc4ccc(OC)cc4)n3)C2)c1 (stereo not shown) [GSK1379746],21,41,0,0,0,17,10,19,48,0
COC(=O)c1cccc(NC(=O)NC2CCN(c3ccnc(Nc4ccc(F)cc4)n3)C2)c1 (stereo not shown) [GSK1379725],6,0,30,0,0,0,14,9,0,0
Cc1ccc(NC(=O)Nc2ccc(Cl)cc2)cc1-c1ccc(C(=O)Nc2ccncc2)cc1 [GSK1398472],5,0,9,0,0,11,41,12,2,7
CCCCc1nn2ncccc2c1-c1ccnc(NC2CC2)n1 [GW684374],35,0,0,0,0,0,36,0,75,0
Cc1cnc(N)c(/C=C/c2cncc(C(=O)NCCc3ccc(Cl)cc3Cl)c2)c1.Cl [GSK190937],0,0,12,0,0,39,35,21,47,
COc1ccc2cc(-c3nc(-c4ccccc4C(C)C)[nH]c3-c3ccncc3)ccc2c1 [SB-660566],0,0,15,0,0,18,0,38,0,0
COc1nccc(-c2c(-c3ccc(F)cc3)ncn2CCCN2CCOCC2)n1 [SB-282852],49,37,7,0,0,12,4,0,8,0
Cn1cnc2c(N)ncnc21 [SKF-97623],10,44,5,0,0,30,0,14,33,0
CS(=O)(=O)CCNCc1nc(-c2ccc3ncnc(Nc4ccc(OCc5ccccc5)c(Cl)c4)c3c2)cs1.Cl [GW582764],0,25,14,0,0,47,52,10,56,0
FC(F)(F)c1ccccc1-c1cc(-c2c[nH]nc2-c2ccccn2)ccn1 [GW679396],0,0,0,0,0,5,32,15,0,0
CS(=O)(=O)CCNCc1nc(-c2ccc3ncnc(Nc4ccc5c(cnn5Cc5ccccc5)c4)c3c2)cs1.Cl.Cl [GW569716],59,0,21,0,0,46,58,19,41,0
CC[C@@H]1CO[C@H](C(=O)Nc2ccccc2)CN1c1cc(-c2ccc3c(N)n[nH]c3c2)nc(NC)n1 [GSK2376236],33,0,14,0,3,0,39,3,3,74
CNc1nc(-c2ccc3c(N)n[nH]c3c2)cc(N2C[C@@H](C(=O)Nc3ccccc3)CC[C@H]2C)n1 [GSK2298859],0,0,0,0,0,0,50,0,3,57
Cc1ccccc1Cn1ccn2c(=O)cc(N3CCOCC3)nc12 [GSK2269905],9,0,17,0,0,0,11,12,10,0
Cc1ccc(NC(=O)Nc2ccccc2F)cc1-c1ccc(C(=O)Nc2ccncc2)cc1 [GSK1398477],0,0,6,0,0,0,0,0,0,46
c1ccc(-c2ccnc3[nH]ccc23)cc1 [SB-693578],4,11,0,0,0,40,28,4,18,0
Nc1cccc(-c2ccc3c(N)n[nH]c3c2)n1 [GSK2192730],30,0,26,0,13,39,0,4,0,0
COc1ccc(CSc2nnc(-c3ccc4ncsc4c3)o2)cc1C(F)(F)F,0,0,1,0,10,0,11,17,11,0
CC(=O)c1cccc(NC(=O)NC2CCN(c3ccnc(Nc4ccc(F)cc4)n3)C2)c1 (stereo not shown) [GSK1379710],31,25,18,0,4,36,50,8,22,0
COc1ccc(Nc2nccc(N3CCC(NC(=O)c4cc5ccccc5s4)C3)n2)cc1 (stereo not shown) [GSK1379738],19,0,25,0,21,0,40,13,47,0
COc1cccc(CNC(=O)NC2CCN(c3ccnc(Nc4ccc(F)cc4)n3)C2)c1 (stereo not shown) [GSK1379723],11,9,15,0,0,0,11,8,26,0
CNc1cc(-c2ccc3c(N)n[nH]c3c2)nc(N)n1 [GSK2224810],11,0,15,0,0,18,45,5,27,8

SMILES,%Inh (PIK4CB) [%],%Inh (PIKFYVE) [%],%Inh (PIM1) [%],%Inh (PIM2) [%],%Inh (PIM3) [%],%Inh (PIP5K1A) [%],%Inh (PIP5K1C) [%],%Inh (PIP5K2B) [%],%Inh (PIP5K2C) [%],%Inh (PKAC-alpha) [%]
CSc1ccc(-c2nc3n(c2-c2ccncc2)CCC3)cc1 [SKF-105561],24,11,0,0,1,37,0,21,0,5
Cc1ccc(NC(=O)c2ccc(Cl)cc2)cc1-c1ccc(C(=O)Nc2ccncc2)cc1 [GSK1398467],0,0,0,0,0,0,45,0,33,0
COc1ccc(CSc2nnc(-c3ccc4c(c3)CCO4)o2)cc1,0,0,0,0,0,11,23,9,14,0
COc1cccc(C2=C(Nc3cc(Cl)c(O)c(Cl)c3)C(=O)NC2=O)c1 [SB-390767],21,0,0,0,0,0,66,15,15,0
Cc1cccc2c(-c3ccncn3)c(-c3ccc(F)cc3)nn12 [GW515532],0,22,20,0,0,4,31,0,0,7
O=C(Nc1n[nH]c2nc(-c3cccs3)c(Br)cc12)C1CC1 [SB-735297],12,2,0,0,0,15,0,0,0,0
Cc1ccc(NC(=O)Nc2ccccc2)cc1-c1ccc(C(=O)Nc2ccncc2)cc1 [GSK1398471],0,0,9,0,4,0,0,6,0,29
O=C1NC(=O)C(c2ccc(Cl)cc2)=C1Nc1ccc(O)cc1 [SB-340867],13,9,0,3,0,0,40,0,0,0
Cc1nccc(-c2c(-c3ccc(F)cc3)ncn2CCCN2CCOCC2)n1.Cl [SB-282975],42,0,0,13,0,0,22,0,18,24
COc1ccc(Nc2nccc(NCCNC(=O)Nc3cc(C)ccc3C)n2)cc1 [GSK1379899],0,0,0,0,0,0,18,6,39,0
O=c1cc(N2CCOCC2)nc2n(Cc3cccc(Cl)c3Cl)c3ccccc3n12 [GSK2299009],0,0,0,0,0,0,17,0,0,0
Cc1ccc(NC(=O)Nc2ccc(Cl)c(C(F)(F)F)c2)cc1-c1ccc(C(=O)Nc2ccncc2)cc1 [GSK1398470],0,0,23,1,21,0,23,0,8,15
CN1c2ccc(-c3ccc(C(N)=O)cc3)cc2-c2[nH]ncc2S1(=O)=O,0,4,9,0,13,0,81,6,64,13
O=C(Nc1n[nH]c2cc(-c3ccsc3)ccc12)C1CC1 [SB-732932],27,0,18,0,11,61,3,52,3,0
CCn1c(-c2c(N)noc2C)nc2cnccc21 [SB-737856],0,0,0,0,0,0,0,19,6,0
Cc1ccc(-c2nc(Nc3ccncc3)c3ccccc3n2)s1 [GSK189015],5,63,17,0,12,0,22,14,1,21
CCn1c(-c2ccccc2)nc2cnccc21 [SB-733416],0,40,0,0,0,5,21,0,13,0
Cc1c(Cn2c(C)c(C)n3c(=O)cc(N4CCOCC4)nc23)cccc1C(F)(F)F [GSK2328680],0,0,1,0,0,9,44,20,7,0
O=C(Nc1n[nH]c2nc(-c3ccco3)c(Br)cc12)C1CCN(Cc2ccccc2)C1.O=C(O)[C@H](O)[C@@H](O)C(=O)O (stereo not shown) [SB-742034],14,7,9,5,28,0,0,0,0,10
CC(=O)c1c(C)c2cnc(Nc3ccn(C)n3)nc2n(C2CCCC2)c1=O,0,9,0,0,0,0,1,0,91.9,0
CS(=O)(=O)Cc1ccc(Nc2nccc(-c3c(-c4cccc(NC(=O)C5CCCCC5)c4)nn4ncccc34)n2)cc1 [GSK350559],45,2,12,10,17,0,100,12,83,31
CCc1ccc(-c2ccc3c(c2)-c2n[nH]cc2S(=O)(=O)N3C)cc1,0,100,0,0,18,0,45,0,16,0
CNc1nc(-c2ccc3c(N)n[nH]c3c2)cc(N2C[C@@H](C(=O)NC3CCCCC3)OC[C@H]2C)n1 [GSK2375584],0,0,11,0,0,34,54,21,27,5

SMILES,%Inh (PIK4CB) [%],%Inh (PIKFYVE) [%],%Inh (PIM1) [%],%Inh (PIM2) [%],%Inh (PIM3) [%],%Inh (PIP5K1A) [%],%Inh (PIP5K1C) [%],%Inh (PIP5K2B) [%],%Inh (PIP5K2C) [%],%Inh (PKAC-alpha) [%]
COc1ccc(-c2coc3ccc(-c4nnc(C)o4)cc23)cc1,0,0,10,21,15,13,14,9,10,3
Nc1ncnc2occ(-c3ccc4c(c3)CCN4C(=O)Cc3cc(F)ccc3F)c12 [GSK2645446],0,0,0,0,0,0,52,0,16,0
COC(=O)C(NC(=O)NC1CCN(c2ccnc(Nc3ccc(F)cc3)n2)C1)c1ccccc1 (stereo not shown) [GSK1379712],16,28,0,0,0,9,41,17,29,0
Cl.Cl.Cl.N#Cc1ccc(CCNc2nccc(-c3cccc(CN4CCNCC4)c3)n2)cc1 [GSK2137462],26,0,20,0,13,0,0,0,11,13
COc1cc2ncnc(Nc3cccc(Br)c3)c2cc1OC.Cl [GI230329],0,32,21,0,14,0,79,14,52,0
COc1ccc(Nc2nccc(N3CCC(NC(=O)C(C)c4ccc(Cl)cc4)CC3)n2)cc1 (stereo not shown) [GSK1379812],11,0,0,0,2,0,29,63,9,17
COc1ccc(CSc2nnc(-c3ccc4nccn4c3)o2)cc1C(F)(F)F,0,0,6,9,0,2,0,43,0,10
CC(C)c1cc(-c2ccc3c(N)n[nH]c3c2)nc(N)n1 [GSK2250882],0,0,20,0,15,26,49,36,2,0
O=c1cc(N2CCOCC2)nc2n(Cc3ccccc3F)ccn12 [GSK2297428],0,0,0,0,0,6,31,19,0,0
Cc1c(Cn2c3ccccc3n3c(=O)cc(N4CCOCC4)nc23)cccc1C(F)(F)F [GSK2306394],90.3,0,6,0,0,0,8,20,0,0
O=C(Nc1n[nH]c2nc(-c3cccs3)c(Br)cc12)C1CCCC1 [SB-743341],33,9,0,0,0,0,23,3,0,0
CC(C)c1ccc(O)cc1Nc1ccnc2ccc(C(F)(F)F)cc12 [GW482059],45,1,19,0,0,0,0,7,0,0
CNCc1ccc2nc(NC(=O)c3ccc(C(C)(C)C)cc3)cn2c1,19,0,0,9,23,0,17,11,30,0
Fc1ccc(-c2nn3cccc(F)c3c2-c2ccncc2)cc1 [GW475620],0,28,0,0,0,0,28,19,0,11
Cn1cncc1-c1cc2c(Nc3ccc(OCc4ccccc4)cc3)ncnc2cn1 [GW281179],0,18,0,0,0,0,23,0,26,0
Nc1nccc(-c2c(-c3ccc(F)cc3)ncn2C2CCN(Cc3ccccc3)CC2)n1 [SB-219980],25,6,0,0,0,0,15,0,82,2
COC(=O)C(Cc1ccccc1)NC(=O)NC1CCN(c2ccnc(Nc3ccc(F)cc3)n2)C1 (stereo not shown) [GSK1379714],7,22,0,0,0,45,35,30,36,0
Cn1cncc1C(=O)NC1CCN(c2ccnc(Nc3ccc(F)cc3)n2)C1 (stereo not shown) [GSK1379717],26,0,15,0,0,0,32,0,20,0
COc1ccc(Nc2nccc(N3CCC(NC(=O)C(C)c4ccc(Cl)cc4)C3)n2)cc1 (stereo not shown) [GSK1379735],0,0,0,0,35,8,52,18,25,0
CC(=O)c1c(C)c2cnc(Nc3ccc(N4CCNCC4)cn3)nc2n(C2CCCC2)c1=O,0,39,0,0,0,0,0,0,14,0
Fc1ccc(-c2nc[nH]c2-c2ccncc2)cc1 [SB-217360],0,32,19,0,11,19,0,0,2,25
COc1cccc(NC(=O)Nc2ccc(C)c(-c3ccc(C(=O)Nc4ccncc4)cc3)c2)c1 [GSK1398474],0,0,15,0,22,0,0,0,0,17
